Values joined by “and” are separate entries in the source; they are usually repeats but may differ in a detail not shown here. Equal entries are not always repeated. About 2,000 (36%) of roughly 5,500 compounds were called active. Another 18% or so got no clear call; they are omitted. Rule as the data show it: active = normalized growth mostly below about 0.91 (no sharp cut-off); inconclusive = no clear call, values can overlap the other calls; inactive = mostly above about 0.92. This is one part of the list.
Assay: chemical genetic growth profiling, strain panel (AID 1159580);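 also: tested at 20 µM; growth read once vehicle control cultures reached saturation at 30 °C; 1 = growth at the plate median or of vehicle wells; lower values mean less growth of the strain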
Details: S. cerevisiae deletion strains, growth OD

Measured: normalized growth

NC(=O)NO
inactive: locus YAL021C, strain ccr4, hits give low values 1.02 | locus YAL026C, strain drs2, hits give low values 1.03 | locus YAL030W, strain snc1, hits give low values 1 | locus YAL040C, strain CLN3, hits give low values 1.09 | locus YBL061C, strain skt5, hits give low values 1.04 | locus YBR009C, strain hhf1, hits give low values 1.01 | locus YBR021W, strain FUR4, hits give low values 1 | locus YBR023C, strain chs3, hits give low values 1.02 | locus YBR171W, strain sec66, hits give low values 1.02 | locus YBR229C, strain ROT2, hits give low values 0.999 | locus YBR231C, strain swc5, hits give low values 1.01 | locus YBR279W, strain paf1, hits give low values 1.03 | locus YCL011C, strain gbp2, hits give low values 1.02 | locus YCL016C, strain dcc1, hits give low values 1.02 | locus YCL029C, strain bik1, hits give low values 1 | locus YCL061C, strain MRC1, hits give low values 1.01 | locus YCL069W, strain vba3, hits give low values 1.02 | locus YCR088W, strain abp1, hits give low values 1.02 | locus YDL005C, strain med2, hits give low values 1.02 | locus YDL035C, strain GPR1, hits give low values 1.01 | locus YDL040C, strain nat1, hits give low values 1.04 | locus YDL074C, strain BRE1, hits give low values 1.01 | locus YDL101C, strain DUN1, hits give low values 1 | locus YDL134C, strain PPH21, hits give low values 1 | locus YDL185W, strain tfp1, hits give low values 0.994 | locus YDL192W, strain arf1, hits give low values 1.01 | locus YDR001C, strain nth1, hits give low values 1.01 | locus YDR069C, strain doa4, hits give low values 1.02 | locus YDR101C, strain arx1, hits give low values 0.996 | locus YDR137W, strain rgp1, hits give low values 1.04 | locus YDR159W, strain sac3, hits give low values 1.01 | locus YDR162C, strain NBP2, hits give low values 1.01 | locus YDR195W, strain ref2 0.962 | locus YDR297W, strain sur2, hits give low values 1.02 | locus YDR318W, strain mcm21, hits give low values 1 | locus YDR334W, strain swr1, hits give low values 1.01 | locus YDR335W, strain msn5, hits give low values 1.02 | locus YDR363W, strain ESC2, hits give low values 1.01 | locus YDR388W, hits give low values 0.998 | locus YDR392W, strain spt3, hits give low values 1.04 | locus YDR502C, strain sam2, hits give low values 0.989 | locus YEL003W, strain gim4, hits give low values 1.02 | locus YEL037C, strain rad23, hits give low values 1.01 | locus YEL061C, strain CIN8 (second series), hits give low values 1.02 | locus YEL061C, strain CIN8, hits give low values 1 | locus YER002W, strain NOP16, hits give low values 0.998 | locus YER015W, strain faa2, hits give low values 1.01 | locus YER016W, strain bim1, hits give low values 1.01 | locus YER110C, hits give low values 0.997 | locus YER111C, strain swi4, hits give low values 1.03 | locus YER155C, strain BEM2 (second series), hits give low values 1.01 | locus YER155C, strain BEM2, hits give low values 0.998 | locus YER167W, strain BCK2, hits give low values 1 | locus YFR010W, strain ubp6, hits give low values 1.01 | locus YGL078C, strain dbp3, hits give low values 0.999 | locus YGL086W, strain mad1, hits give low values 0.985 | locus YGL167C, strain pmr1, hits give low values 1.02 | locus YGL173C, strain kem1, hits give low values 1.02 | locus YGL227W, strain vid30, hits give low values 1.01 | locus YGL240W, strain doc1, hits give low values 0.983 | locus YGL248W, strain PDE1, hits give low values 1 | locus YGL253W, strain hxk2, hits give low values 1.03 | locus YGR078C, strain PAC10, hits give low values 1 | locus YGR135W, strain pre9, hits give low values 0.997 | locus YGR229C, strain SMI1, hits give low values 0.997 | locus YGR252W, strain gcn5, hits give low values 0.943 | locus YHR013C, strain ard1, hits give low values 1.02 | locus YHR027C, strain rpn1, hits give low values 1.02 | locus YHR030C, strain SLT2, hits give low values 0.989 and 0.962 | locus YHR079C, strain IRE1 (second series), hits give low values 1 | locus YHR079C, strain IRE1, hits give low values 0.981 | locus YHR094C, strain hxt1, hits give low values 0.997 | locus YHR129C, strain ARP1, hits give low values 1 | locus YHR142W, strain chs7, hits give low values 1.04 | locus YHR200W, strain rpn10, hits give low values 0.992 | locus YIL066C, strain RNR3, hits give low values 1.01 | locus YIL073C, strain SPO22, hits give low values 1.03 | locus YIL125W, strain kgd1, hits give low values 0.989 | locus YIR030C, strain dcg1, hits give low values 1.01 | locus YJL092W, strain hpr5, hits give low values 1.02 | locus YJL095W, strain BCK1 (second series), hits give low values 1 | locus YJL095W, strain BCK1, hits give low values 1.01 and 0.965 | locus YJL115W, strain asf1, hits give low values 1.01 | locus YJL129C, strain trk1, hits give low values 1.03 | locus YJL134W, strain LCB3, hits give low values 1 | locus YJL154C, strain vps35, hits give low values 1.03 | locus YJL164C, strain tpk1, hits give low values 1.01 | locus YJL166W, strain qcr8, hits give low values 1.03 | locus YJL168C, strain set2, hits give low values 1 | locus YJL187C, strain SWE1 (second series), hits give low values 1 | locus YJL187C, strain SWE1, hits give low values 1.03 | locus YJR043C, strain POL32, hits give low values 1
